In the library only some 3.6% were active in any assay of this set; here they are far more common.
NTMT1 inhibitor: NTMT1 methyltransferase inhibition; NTMT1 MTase-Glo SAH luminescence, purified enzyme; Potency, µM (doses to about 114 µM), for inactives: at the highest dose activity change, negative = inhibition, actives largely listed as inhibitors; actives 2.5% (n = 59,000); AID 1645870;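 also: potency is read from the fitted curve at half-maximal effect; plate controls were DMSO vehicle for no effect and no enzyme for full effect; nearly all actives have a fitted effect of over 65% in size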
Target sequence (Q9BV86 whole entry, looked up): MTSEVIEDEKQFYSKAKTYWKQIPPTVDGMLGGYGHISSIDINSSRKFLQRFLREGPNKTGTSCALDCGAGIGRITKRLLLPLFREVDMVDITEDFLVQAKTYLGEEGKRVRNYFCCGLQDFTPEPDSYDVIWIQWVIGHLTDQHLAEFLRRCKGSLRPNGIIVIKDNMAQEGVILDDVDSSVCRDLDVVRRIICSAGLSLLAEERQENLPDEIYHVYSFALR
S16 F2sN tox: toxic to S16 Pmp22-F2sN Schwann cells; S16 Pmp22-F2sN Schwann cells viability, CellTiter-Glo, 24 h; Potency, µM (titrated, usually from 57.5 µM), for the others: top-dose activity change, negative = cytotoxicity, usual class: cytotoxic; actives 0.48% (n = 43,000); also: potency is read from the fitted curve at half-maximal effect; % is scaled to controls: 0 for no effect and ±100 for the full control effect; nearly all actives have a fitted effect of over 65% in size
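CellTiter-Glo counter-screen, qHTS, 1536-well. Cells: S16(c9) Pmp22-F2sN, 500-1,000/well in DMEM + 10% FBS. Cpd 23 nL pin transfer, 24 h, 37C/5% CO2. Read: luminescence, CCD imager.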
OvCa metastasis: inhibitors of ovarian cancer cell adhesion and invasion in omental model. Potency, µM (top dose mostly 45.8 µM), for the others: top-dose activity change, negative = inhibition, actives largely listed as inhibitors. SKOV3ip1-GFP adhesion/invasion on 3D omental model, fluorescence. actives 0.1% (n = 46,000). AID 1963576;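 also: potency is read from the fitted curve at half-maximal effect; plate controls were DMSO wells for no effect and tomatine positive control wells for full effect; nearly all actives have a fitted effect of over 65% in size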
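Adhesion/invasion was scored as fixed GFP-labeled SKOV3ip1 cell counts (488/509 nm), normalized to DMSO and tomatine controls. Cancer cells in serum-free medium, with four compound doses (0.36-46 umol/L), sat 2 hr at RT then 16 hr at 37 C on a 48 hr fibroblast/mesothelial/ECM culture.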
GALC G270D act: raises human GALC G270D mutant activity in cells. AID 1159614. Potency, µM (series often up to 57.5 µM), most hits filed as activators. 145M-Twi-hGALC-G270D cells (Twitcher mouse brain line with human GALC G270D), HMU-beta-Gal fluorescence, 48 h. actives 0.1% (n = 45,000); also: potency is read from the fitted curve at half-maximal effect; 0% is about no effect; nearly all actives have a fitted effect of over 65% in size
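Live 145M-Twi cells (Twitcher mouse brain-derived, GALC-null) stably expressing human GALC-G270D, with a wild-type GALC line, were compound-treated. Residual GALC activity was then read as fluorescence from 0.1 mM final HMU-β-gal at pH 5.2; higher signal means activation.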
pS6 MEF inh: mTORC1 pathway inhibition measured by phospho-rpS6; Tsc2-/- p53-/- MEF, phospho-rpS6 immunofluorescence/PI, 24 h; Potency, µM (highest dose often 38.3 µM), for inactives: at the top dose activity change, negative = inhibition, most hits filed as inhibitors; actives 0.78% (n = 44,000);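 also: potency is read from the fitted curve at half-maximal effect; plate controls were DMSO for no effect and rapamycin for full effect; nearly all actives have a fitted effect of over 50% in size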
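Cell-based qHTS: Tsc2-/- p53-/- MEF, 24 h cpd, 37 °C; fix/perm, anti-phospho-S6 Alexa-488 + PI; Acumen 488 nm scan; pS6/PI ratio, % positive cells; rapamycin 7.5 nM = inhibition ref; PI count = viability.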
PMP22 txn prim: PMP22 gene transcription modulation. Potency, µM (top dose mostly 57.5 µM), for the others: top-dose activity change, negative = inhibition, hits mostly inhibitors. AID 1508649. actives 2% (n = 43,000). S16 Pmp22-F2sN Schwann cells, FLuc/NLuc coincidence luminescence, 24 h; active = clear falling dose curves in both reporters; inconclusive = both reporters move, but less clearly or upward; inactive = either reporter flat; the % is the NLuc reporter signal; also: potency is read from the fitted curve at half-maximal effect; % is scaled to controls: 0 for no effect and ±100 for the full control effect
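qHTS, 1536-well. Cells seeded, compounds added by pin tool, 24 h 37C. Nano-Glo reagent 1 (lysis/FLuc), 10 min RT, read; Stop&Glo, 10 min RT, read NLuc.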
NLuc saturating: NanoLuc enzyme inhibition artifact for PMP22 screen; AID 1508638; shares compounds with PMP22 txn prim; actives 4% (n = 690); Secreted NLuc enzyme (filtered S16 cell medium), Nano-Glo luminescence; Potency, µM (top dose mostly 57.5 µM), for inactives: at the top dose activity change, negative = inhibition, hits mostly inhibitors; also: potency is read from the fitted curve at half-maximal effect; % is scaled to controls: 0 for no effect and ±100 for the full control effect
NLuc Km ctr: inhibits NanoLuc under Km conditions, PMP22 counter-screen | actives 5% (n = 690) | secreted NLuc enzyme, coelenterazine luminescence, Km conditions | Potency, µM (titrated, usually from 57.5 µM), for inactives: at the highest dose activity change, negative = inhibition, actives largely listed as inhibitors | shares compounds with PMP22 txn prim; also: potency is read from the fitted curve at half-maximal effect; % is scaled to controls: 0 for no effect and ±100 for the full control effect
FLuc counter: counter-screen for PMP22 expression modulators: firefly luciferase inhibition | shares compounds with PMP22 txn prim | purified P. pyralis FLuc, luminescence, 10 min | Potency, µM (doses to about 57.5 µM), without a hit: top-dose activity, negative = inhibition, usual class: inhibitors | 690 tested, under 10 active | AID 1508640; also: % of control where 0% means no effect
Target sequence (P08659 whole entry, looked up): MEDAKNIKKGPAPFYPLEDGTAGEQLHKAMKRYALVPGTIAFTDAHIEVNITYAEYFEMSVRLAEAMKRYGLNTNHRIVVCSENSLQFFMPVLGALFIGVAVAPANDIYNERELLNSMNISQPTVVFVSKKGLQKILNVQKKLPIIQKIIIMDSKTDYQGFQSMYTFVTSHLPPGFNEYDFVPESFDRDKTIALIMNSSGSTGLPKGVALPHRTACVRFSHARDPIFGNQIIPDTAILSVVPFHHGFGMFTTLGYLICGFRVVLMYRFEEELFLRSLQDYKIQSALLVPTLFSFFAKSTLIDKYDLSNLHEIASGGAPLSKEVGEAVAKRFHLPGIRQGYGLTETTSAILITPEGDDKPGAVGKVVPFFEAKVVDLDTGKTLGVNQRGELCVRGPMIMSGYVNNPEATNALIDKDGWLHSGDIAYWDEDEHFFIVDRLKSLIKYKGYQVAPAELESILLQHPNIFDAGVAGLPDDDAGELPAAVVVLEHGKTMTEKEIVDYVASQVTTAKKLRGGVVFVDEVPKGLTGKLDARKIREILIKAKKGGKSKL
S16 F2sN tox cnf: confirmation of cytotoxicity in S16 Pmp22-F2sN Schwann cells (luciferase reporters placed in the Pmp22 gene). AID 1508641. actives 7% (n = 690). Potency, µM (series often up to 57.5 µM), for the others: top-dose activity change, negative = viability loss, most hits filed as cytotoxic. shares compounds with PMP22 txn prim. S16 Schwann cells viability, CellTiter-Glo ATP luminescence, 24 h; also: potency is read from the fitted curve at half-maximal effect; % is scaled to controls: 0 for no effect and ±100 for the full control effect
PMP22 txn cnf: confirmation of modulators of PMP22 gene transcription in S16 cells; shares compounds with PMP22 txn prim; Potency, µM (doses to about 57.5 µM), for inactives: at the highest dose activity change, negative = inhibition, usual class: inhibitors; S16 Schwann cells Pmp22-F2sN, dual luciferase, 24 h; actives 22% (n = 690); active = clear falling dose curves in both reporters; inconclusive = both reporters move, but less clearly or upward; inactive = either reporter flat; the % is the FLuc reporter signal; also: potency is read from the fitted curve at half-maximal effect
PMP22 HiBiT cnf: confirmation of modulators of rat PMP22 protein expression; 95 tested, under 10 active; AID 1508647; S16 Schwann cells Pmp22-HiBiT, luminescence, 48 h; shares compounds with PMP22 txn prim; Potency, µM (top dose mostly 27.9 µM), without a hit: top-dose activity change, negative = inhibition, usual class: inhibitors
* = called active by the depositor; [ ] = another dose, or the depositor's remark. Unless noted, calls follow the shape of the dose curve; as a rule, active = well fitted curve in the direction sought with a large enough effect; inconclusive = small, poorly fitted or top-dose-only effect, or another doubt; inactive = no such curve, though single readings can be large; an effect the other way counts as inactive or inconclusive.

For C=C1CC23CC1CCC2C12OC(=O)C(C)(C(O)CC1O)C2C3C(=O)O (stereo not given) the results were NTMT1 inhibitor 4.5%[29.8 µM].
Screening O=C(CSc1c2c(nc3ccc(Cl)cc13)CCCC2)NCc1ccccc1Cl returned NTMT1 inhibitor -1.3%, S16 F2sN tox 22.4µM*, OvCa metastasis inactive, GALC G270D act inactive, pS6 MEF inh -2.0%, PMP22 txn prim 11.2µM*, NLuc saturating inconclusive, NLuc Km ctr inconclusive, FLuc counter -0.8%, S16 F2sN tox cnf 26.8% and PMP22 txn cnf inconclusive.
For CCC(=O)C1=C(c2cccc([N+](=O)[O-])c2)N(C(=O)CC)n2c(nnc2C2CCCCC2)S1 the results were NTMT1 inhibitor -1.9%, S16 F2sN tox inconclusive, OvCa metastasis inconclusive, GALC G270D act inactive, pS6 MEF inh -3.0%, PMP22 txn prim 8.43µM*, NLuc saturating -7.4%, NLuc Km ctr 4.2%, FLuc counter 7.2%, S16 F2sN tox cnf -23.2%, PMP22 txn cnf 10.9µM* and PMP22 HiBiT cnf inconclusive.
For O=C(NCc1ccccc1Cl)C1CCN(S(=O)(=O)c2ccc3c(c2)CCCN3C(=O)C2CCC2)CC1 the results were NTMT1 inhibitor -9.0%, S16 F2sN tox inconclusive, OvCa metastasis -12.3%, GALC G270D act inactive, pS6 MEF inh -3.2%, PMP22 txn prim 8.53µM*, NLuc saturating -15.2%, NLuc Km ctr 4.5%, FLuc counter -3.2%, S16 F2sN tox cnf -15.1% and PMP22 txn cnf -19.7%.
CCCCN1C(=O)C(O)(c2c(C)[nH]c3ccccc23)c2cc(Br)ccc21 (stereo not given) was read as NTMT1 inhibitor 4.9%, S16 F2sN tox -1.7%, OvCa metastasis inconclusive, GALC G270D act inactive, pS6 MEF inh inconclusive and PMP22 txn prim inconclusive.
COc1ccc(NC(=O)CSc2c3c(nc4ccc(Cl)cc24)CCCC3)cc1Cl was read as NTMT1 inhibitor -2.4%, S16 F2sN tox inconclusive, OvCa metastasis -11.7%, GALC G270D act inactive, pS6 MEF inh 1.3%, PMP22 txn prim 18.9µM*, NLuc saturating inconclusive, NLuc Km ctr inconclusive, FLuc counter 5.8%, S16 F2sN tox cnf inconclusive and PMP22 txn cnf inconclusive.
C=C1C(=O)O[C@H]2[C@@H]1CCC(C)=CCC[C@@]1(C)O[C@@H]21 was read as NTMT1 inhibitor -5.7%[57.5 µM] and OvCa metastasis inconclusive.
Cc1cccc(CS(=O)(=O)c2ncc(Cl)c(C(=O)Nc3nc4ccc(F)cc4s3)n2)c1 was read as NTMT1 inhibitor 7.3%, S16 F2sN tox inconclusive, OvCa metastasis inactive, GALC G270D act inactive, pS6 MEF inh inconclusive, PMP22 txn prim 6.48µM*, NLuc saturating inconclusive, NLuc Km ctr inconclusive, FLuc counter -5.0%, S16 F2sN tox cnf inconclusive, PMP22 txn cnf 10.3µM* and PMP22 HiBiT cnf inconclusive.
CCOC(=O)c1ccc(N2C(=O)c3[nH]nc(-c4ccc(C)cc4)c3C2c2ccc(O)c(OCC)c2)cc1 (stereo not given) was read as NTMT1 inhibitor 4.5%, S16 F2sN tox -20.2%, OvCa metastasis 0.3%, GALC G270D act inactive, pS6 MEF inh 0.6%, PMP22 txn prim 12.7µM*, NLuc saturating -11.7%, NLuc Km ctr -13.3%, FLuc counter -2.8%, S16 F2sN tox cnf inconclusive, PMP22 txn cnf inconclusive and PMP22 HiBiT cnf -17.1%.
Screening Cc1ccccc1CSc1ncc(Cl)c(C(=O)Nc2nc3ccc(F)cc3s2)n1 returned NTMT1 inhibitor 14.0%, S16 F2sN tox -11.5%, OvCa metastasis inactive, GALC G270D act inactive, pS6 MEF inh -3.8% and PMP22 txn prim inconclusive.
Screening CCc1nnc(NC(=O)c2nc(S(C)(=O)=O)ncc2Cl)s1 returned NTMT1 inhibitor 6.9%, S16 F2sN tox inconclusive, OvCa metastasis -7.8%, GALC G270D act inactive, pS6 MEF inh inconclusive, PMP22 txn prim 9.46µM*, NLuc saturating inconclusive, NLuc Km ctr inconclusive, FLuc counter -4.2%, S16 F2sN tox cnf inconclusive, PMP22 txn cnf 13.8µM* and PMP22 HiBiT cnf inconclusive.
Screening CCOCCCn1c(=N)c(C(=O)NCC2CCCO2)cc2c(=O)n3cc(C)ccc3nc21 (stereo not given) returned NTMT1 inhibitor -6.6%, S16 F2sN tox 1.7%, OvCa metastasis -8.5%, GALC G270D act inactive, pS6 MEF inh inconclusive and PMP22 txn prim -43.2%.
For Cc1ccc(S(=O)(=O)c2nc(-c3cccs3)oc2SC(C)C)cc1 the results were NTMT1 inhibitor 25.1%, S16 F2sN tox -17.9%, OvCa metastasis 2.5%, GALC G270D act inactive, pS6 MEF inh -25.7% and PMP22 txn prim -19.9%.

Screening results from PubChem.
